According to PubChem BioAssay AID651812 (National Center for Advancing Translational Sciences (NCATS), 2012):
Where “and” joins values, the source holds several entries; their conditions need not be identical. Equal entries are not always repeated. About 650 (31%) of roughly 2,100 compounds were called active. Inconclusive results (about 16%) are left out. Calls come from the whole dose curve; as a rule, active = well fitted inhibition curve with a large enough effect; inconclusive = small, poorly fitted or top-dose-only effect; inactive = flat fitted curve, though single readings scatter. The list shows a part of the results.

Assay: qHTS for inhibitors of Vif-A3G interactions: Cherry picks; note: nearly all actives have a fitted effect of over 80% in size; for activity, negative = fluorescence increase: % of control where 0% means no effect
Conditions: HeLa A3G-eYFP + Vif (tagged APOBEC3G with the HIV-1 protein that degrades it), 24 h; Potency: eYFP fluorescence increase; series mostly up to 36.9 µM; activity, negative = fluorescence increase: at the top concentration
Outline: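 Cherry-picked compounds tested at several concentrations on A3G-eYFP/Vif HeLa cells for 24 hours; loss of Vif-driven degradation read as eYFP fluorescence by cytometric plate imaging, 488 nm excitation, 500-530 nm emission.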
Potency is the fitted concentration of half-maximal effect.

activity, negative = fluorescence increase, inactive:
COC(=O)c1nnn(-c2nonc2N)c1CN1CCc2ccccc21 0.0341%
CC(=O)c1cccc(NC(=S)N2c3ccccc3CC2C)c1 (stereo not given) 0.849%
Cc1ccc(N=C2NC(=O)CC(C(=O)Nc3ccc4c(c3)OCO4)S2)cc1 (stereo not given) -1.13%
CCc1ccc2nc(N(CCCN(C)C)C(=O)c3ccc(S(=O)(=O)N(C)C4CCCCC4)cc3)sc2c1 0.585%
CCN(CC)c1ccc(NC(=O)CSc2nc(C3CC3)nc3ccccc23)cc1C -9.93%
COc1ccccc1OCC(=O)NNC(=O)Nc1ccc(Cl)cc1 -5.61%
COc1cc(C(=O)Nc2ccc3c(c2)ncn3C)cc(OC)c1OC -5.75%
O=C(COC(=O)c1ccc(NS(=O)(=O)c2cccs2)cc1O)NCc1ccccc1 -9.24%
Cc1ccc(Cn2c(SCc3ccc(C(=O)NC4CCCC4)cc3)nc3ccncc32)cc1 3.2% [at 46.1 µM]
Cc1noc(C)c1COc1cccc(C(=O)OC(C)C(=O)Nc2ccc3c(c2)OCO3)c1 (stereo not given) -0.108%
CS(=O)(=O)Nc1cccc(C2=NN(S(C)(=O)=O)C(c3ccc4c(c3)OCO4)C2)c1 (stereo not given) -7.77%
CCCOc1ccccc1C1CC(=O)NC2=C1C(=O)CCC2 (stereo not given) -1.81%
CCOc1ccccc1OCC(=O)N/N=C(\C)Cc1ccc(OC)cc1 -7.08%
O=C(N/N=C/c1ccsc1)c1cc(-c2cccs2)nc2ccccc12 -2.5%
COc1ccc2nc(Nc3nc(CSc4ccc(C)cc4)cc(=O)[nH]3)nc(C)c2c1 -14.5% [at 46.1 µM]
Cc1nc(CSc2nsc(/C=C/N(C)C)c2C#N)cs1 -3.04%
Cc1sc2ncn(CC(=O)NCc3ccccc3)c(=O)c2c1C -0.561%
COc1cc(C(=O)NCCOc2cc(C)cc(C)c2)c(Br)c(OC)c1OC 2.34%
N#CC1=C(N)Oc2ccc3ccccc3c2C1c1cccnc1 (stereo not given) -12.2%
COc1ccccc1NC(=O)c1oc2ccccc2c1NC(=O)c1cccc(OC)c1OC -11.2% [at 46.1 µM]
Cc1ccc(NC(=S)N/N=C2\CCCCC2C)cc1 (stereo not given) -7.25% [at 46.1 µM]
CC(=O)c1cccc(-c2ccnc3c2CC(C(=O)NCc2ccc(F)c(F)c2)O3)c1 (stereo not given) -7.23%
COc1ccccc1N1CCN(C(=O)c2cc(=O)c3cc(C)cc(C)c3o2)CC1 -4.1%
N#CC1=C(N)Oc2cc(N)ccc2C1C1CC=CCC1 (stereo not given) -0.128%
CCOC(=O)c1csc(NC(=O)c2cc(-c3ccccn3)nc3ccccc23)n1 -1.94%
COC(=O)C1=C(C)N(Cc2ccco2)C(=O)/C1=C\c1ccc([N+](=O)[O-])cc1 -5.03% [at 46.1 µM]
COc1ccc(NS(=O)(=O)c2cc(NC(=O)c3ccc(=O)[nH]c3)ccc2N2CCCC2)cc1 -9.79%
C[C@H](O)[C@@H]1CN2CCc3c([nH]c4ccccc34)[C@@H]2C[C@@H]1N(C)C(=O)c1ccco1 -0.738%
O=C(Nc1ncccn1)c1ccc([N+](=O)[O-])o1 -21.8%
O=C(Nc1ccc(Cl)cc1)Nc1ccon1 -6.36%
C=CCNC(=S)N/N=C(\C)c1ccc(OC)cc1 6.78% [at 46.1 µM]
COc1ccccc1C(=O)N1CCN(c2cccc(Cl)c2)CC1 -4.75%
CCOC(=O)c1ccc(NC(=S)Nc2cccc(C)n2)cc1 3.99% [at 46.1 µM]
O=Nc1ccc(O)c2ncccc12 -6.47%
CCOC(=S)SCC(=O)N1CCc2cc(OC)ccc2C1C1C(=O)CCCC1=O (stereo not given) -8.79%
CC(C)(C)C(=O)/C(=C/c1ccc(Cl)cc1)n1cncn1 1.11%
CCOC(=O)Nc1ccc2c3c(cccc13)-c1ccccc1-2 -23.2% [at 46.1 µM]
CC(=O)Nc1ccc(-c2ccnc3c2CC(C)(C(=O)NCc2ccco2)O3)cc1 (stereo not given) -4.96%
Cc1ccc2nc(-c3ccccn3)c(Nc3ccccc3C)n2c1 -1.59% [at 46.1 µM]
Cc1ccccc1C1CC(c2cccs2)=NN1S(C)(=O)=O (stereo not given) -12.5% [at 46.1 µM]
Cc1ccc(C2=NN(C(=O)c3cccs3)C(c3ccccc3O)C2)cc1 (stereo not given) -2.58%
Cn1c(=S)c2[nH]c(SCCN3CCCC3)nc2n(C)c1=O -1.15% [at 46.1 µM]
O=C1C=CC(O)(c2cc(=O)c3c(O)cc(O)cc3o2)C=C1 2.3%
Cc1ccc(Nc2nc(-c3cccnc3)nc3ccccc23)cc1 -1.44%
c1cncc(-c2nc(NCc3cccs3)c3ccccc3n2)c1 3.34% [at 46.1 µM]
c1ccc(N=NC2=NN(c3ccccc3)CS2)cc1 11.3% [at 46.1 µM]
Cc1cccc(CSc2cccc3cccnc23)c1 -11.3%
Cc1nnc(NC(=O)CSc2nc(C(C)C)nc3ccccc23)s1 -10.3%
O=C(OCc1ccccc1)c1ccc(NCc2cc(O)ccc2O)cc1 0.113%
Cc1cc(C)cc(NC(=S)NC(=O)C2CC2)c1 4.73% [at 46.1 µM]
CCn1c2ccccc2c2cc(NC(=O)CNCc3ccccc3OC)ccc21 -1.27%
COc1cccc2sc(Nc3nc(-c4cc5ccccc5oc4=O)cs3)nc12 -3.79%
O=C(N/N=C/c1ccc2c(c1)OCO2)c1cc(-c2ccncc2)nc2ccccc12 -7.14%
CC1(C)Cc2nc3sc4c(SCC(=O)NCc5ccco5)ncnc4c3cc2CO1 2.17%
COc1ccc(S(=O)(=O)N2CCN(C(=O)c3ccc([N+](=O)[O-])o3)CC2)cc1 1.28%
CCC(=Nc1ccccc1O)C1=C(O)CC(c2ccccc2)CC1=O (stereo not given) -3.16%
COc1cc(OC)cc(C(=O)N2CC(=O)Nc3ccccc32)c1 -6.01%
COc1ccc(NC(=O)C2Cc3c(-c4cccc(C(C)=O)c4)ccnc3O2)cc1 (stereo not given) -8.31%
CCn1c(O)c(/C=N/NC(=O)c2ccncc2)c(=O)n(CC)c1=S 9.98% [at 46.1 µM]
CN(C)c1ccc(/C=N/NC(=O)c2ccccc2Cl)cc1 3.19%
COc1cc(/C=C/C(=O)c2ccc([N+](=O)[O-])o2)ccc1O -11.6%
COc1ccc(NC(=O)C2Cc3c(-c4ccc(NC(C)=O)cc4)ccnc3O2)cn1 (stereo not given) -12.1%
CCCC1=[N+](CC(=O)c2ccc(Br)cc2)CCn2cccc21 -10.6% [at 46.1 µM]
COc1cc(-c2noc(C)c2/C=C/c2cccc([N+](=O)[O-])c2)cc(OC)c1OC -7.09%
Cc1ccc2c(c1)C=CC(C#N)N2C(=O)c1ccccc1 (stereo not given) -2.86%

Potency, active:
Oc1cccc(Nc2nc(O)c(/C=C3\C=Nc4ccccc43)s2)c1 23.1 µM
Cn1cc(C2=C(c3ccc(Cl)cc3Cl)C(=O)NC2=O)c2ccccc21 13 µM and 18.4 µM
O=c1[nH]c2cc(Br)cnc2nc1/C=C(\O)c1ccc(F)cc1 13 µM
NN=C1c2ccccc2C(=O)C1C(=O)C(c1ccccc1)c1ccccc1 (stereo not given) 12.5 µM
O=C1c2cccc3c(N4CCCCC4)ccc(c23)C(=O)N1c1ccccc1O 1.3 µM
CCC[N+](C)(C)c1ccc(/C=C/c2ccncc2)cc1 18.4 µM
COc1cccc(/C(O)=C/c2nc3ccc(C(=O)NCCc4ccc(Cl)cc4)cc3[nH]c2=O)c1 16.4 µM
O=[N+]([O-])c1ccc(C2=NN(c3ccccc3)C(c3ccco3)C2)cc1 (stereo not given) 1.25 µM
CCN(CC)c1ccc(/C=C/c2ccncc2)cc1 16.4 µM
CCOc1ccc(Br)cc1C(=O)Nc1ccc(C(=O)NCC(C)C)cc1 6.51 µM
COc1ccc(N=Cc2oc3ccc4ccccc4c3c2O)cc1 7.31 µM
CC[n+]1c(/C=C/Nc2ccccc2)oc2ccc(OC)cc21 20.6 µM
Clc1ccc(/C=N/NC2=Nc3cccc4cccc2c34)cc1 18.4 µM
CN(C)c1ccc(/C=C/c2ccnc3ccc(-c4ccccc4)cc23)cc1 18.4 µM
Nc1c(C(=O)Nc2nccs2)sc2nc(-c3cccs3)cc(C(F)(F)F)c12 14 µM
Cc1cc(/C=C2\SC(=S)N(Cc3ccco3)C2=O)c(C)n1-c1cccnc1 23.1 µM
COc1ccc2nc(SCC(=O)N3CC(=O)Nc4ccccc43)c(C#N)cc2c1 23.1 µM
CCCCN1C(=O)c2cccc3cc(O)cc(c23)C1=O 16.4 µM
CCc1cccc2c(C(O)c3c[nH]c4ccccc34)c[nH]c12 (stereo not given) 20.6 µM
CN(C)c1ccc(/C=C/c2ccnc3ccccc23)cc1O 18.4 µM
COC(=O)Cn1c(C)c(/C=C/c2cc[n+](C)cc2)c2ccccc21 13 µM
N#C/C(=C\c1ccc(-c2ccc(F)cc2F)o1)c1nc2ccccc2[nH]1 20.6 µM
COc1ccccc1NS(=O)(=O)c1cc([N+](=O)[O-])ccc1N/N=C/c1c(C)[nH]c2ccccc12 2.8 µM
N#Cc1sc2nc(-c3cccs3)cc(-c3ccc(Cl)cc3)c2c1N 15.8 µM
COc1cc(/C=C(\C#N)c2nc3ccccc3[nH]2)ccc1O 5.8 µM
CN(C)c1ccc(/C=C2\Cc3ccccc3C2=O)cc1 3.26 µM
Cc1[nH]c2ccccc2c1/C=C/c1cc[n+](C)cc1 4.44 µM
CC(=O)c1sc2nc(-c3cccs3)cc(C(F)(F)F)c2c1N 7.31 µM
Cc1cccc2cc3c(N)c(C(=O)N4CCCc5ccccc54)sc3nc12 14.6 µM
Cn1c(/C=C/c2ccc([N+](=O)[O-])o2)nc2ccccc2c1=O 18.4 µM
N#C/C(=C\c1ccc(N2CCOCC2)o1)C(=O)NCCc1ccccc1 23.1 µM
CC(C)(C)NC(=S)N/N=C\c1ccc(-c2ccc([N+](=O)[O-])cc2)o1 20.6 µM
COc1ccccc1CNC(=O)c1ccc(Nc2nc3ccccc3n3nnnc23)cc1 20.6 µM
CCOC(=O)Cc1csc(NC(=O)c2sc3nc4c(C)cc(C)cc4cc3c2N)n1 20.6 µM
COC(=O)c1ccc(NC(=O)CC2Nc3cc(C)c(C)cc3NC2=O)cc1 (stereo not given) 23.1 µM
